Source: PubChem BioAssay
Active and inactive are the calls of the source.

Key:
[1] = small molecules captured by biotinylated probe aFSTL3 – biochemical, small-molecule microarray, fluorescence 635/667, stem cell growth factor project, primary screen (AID 1064); settings: higher = more signal;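 also: measures binding of the biotinylated anti-FSTL3 antibody to printed compounds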
[2] = binders from COS7 lysate, DM2A8 probe, primary screen, torsin A project, cell lysate, small-molecule microarray, fluorescence 635/667 (AID 1065); settings: higher = more signal, COS7 lysate expressing mutant human TOR1A
[3] = small molecules captured by biotinylated probe aFGF2 – biochemical, small-molecule microarray, fluorescence 635/667, stem cell growth factor project, primary screen (AID 1067); settings: higher = more signal;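 also: measures binding of biotinylated aFGF2 protein to printed compounds on slides; z-score merges feature fluorescence and signal-to-noise across triplicate slides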
[4] = small molecules captured by biotinylated probe aFGF10 – biochemical, small-molecule microarray, fluorescence 635/667, stem cell growth factor project, primary screen (AID 1071); settings: higher = more signal;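 also: score merges 667 nm spot intensity and signal to noise from triplicate slides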
[5] = target: Neurogenic locus notch homolog protein 2 (Homo sapiens) (UniProt Q04721); experiment: small molecules binding Notch2 protein – biochemical, small-molecule microarray, 635 nm fluorescence, stem cell growth factors, primary screen (AID 1073); settings: higher = more signal
Neurogenic locus notch homolog protein 2 (Homo sapiens), sequence (Q04721 whole entry, looked up, canonical isoform): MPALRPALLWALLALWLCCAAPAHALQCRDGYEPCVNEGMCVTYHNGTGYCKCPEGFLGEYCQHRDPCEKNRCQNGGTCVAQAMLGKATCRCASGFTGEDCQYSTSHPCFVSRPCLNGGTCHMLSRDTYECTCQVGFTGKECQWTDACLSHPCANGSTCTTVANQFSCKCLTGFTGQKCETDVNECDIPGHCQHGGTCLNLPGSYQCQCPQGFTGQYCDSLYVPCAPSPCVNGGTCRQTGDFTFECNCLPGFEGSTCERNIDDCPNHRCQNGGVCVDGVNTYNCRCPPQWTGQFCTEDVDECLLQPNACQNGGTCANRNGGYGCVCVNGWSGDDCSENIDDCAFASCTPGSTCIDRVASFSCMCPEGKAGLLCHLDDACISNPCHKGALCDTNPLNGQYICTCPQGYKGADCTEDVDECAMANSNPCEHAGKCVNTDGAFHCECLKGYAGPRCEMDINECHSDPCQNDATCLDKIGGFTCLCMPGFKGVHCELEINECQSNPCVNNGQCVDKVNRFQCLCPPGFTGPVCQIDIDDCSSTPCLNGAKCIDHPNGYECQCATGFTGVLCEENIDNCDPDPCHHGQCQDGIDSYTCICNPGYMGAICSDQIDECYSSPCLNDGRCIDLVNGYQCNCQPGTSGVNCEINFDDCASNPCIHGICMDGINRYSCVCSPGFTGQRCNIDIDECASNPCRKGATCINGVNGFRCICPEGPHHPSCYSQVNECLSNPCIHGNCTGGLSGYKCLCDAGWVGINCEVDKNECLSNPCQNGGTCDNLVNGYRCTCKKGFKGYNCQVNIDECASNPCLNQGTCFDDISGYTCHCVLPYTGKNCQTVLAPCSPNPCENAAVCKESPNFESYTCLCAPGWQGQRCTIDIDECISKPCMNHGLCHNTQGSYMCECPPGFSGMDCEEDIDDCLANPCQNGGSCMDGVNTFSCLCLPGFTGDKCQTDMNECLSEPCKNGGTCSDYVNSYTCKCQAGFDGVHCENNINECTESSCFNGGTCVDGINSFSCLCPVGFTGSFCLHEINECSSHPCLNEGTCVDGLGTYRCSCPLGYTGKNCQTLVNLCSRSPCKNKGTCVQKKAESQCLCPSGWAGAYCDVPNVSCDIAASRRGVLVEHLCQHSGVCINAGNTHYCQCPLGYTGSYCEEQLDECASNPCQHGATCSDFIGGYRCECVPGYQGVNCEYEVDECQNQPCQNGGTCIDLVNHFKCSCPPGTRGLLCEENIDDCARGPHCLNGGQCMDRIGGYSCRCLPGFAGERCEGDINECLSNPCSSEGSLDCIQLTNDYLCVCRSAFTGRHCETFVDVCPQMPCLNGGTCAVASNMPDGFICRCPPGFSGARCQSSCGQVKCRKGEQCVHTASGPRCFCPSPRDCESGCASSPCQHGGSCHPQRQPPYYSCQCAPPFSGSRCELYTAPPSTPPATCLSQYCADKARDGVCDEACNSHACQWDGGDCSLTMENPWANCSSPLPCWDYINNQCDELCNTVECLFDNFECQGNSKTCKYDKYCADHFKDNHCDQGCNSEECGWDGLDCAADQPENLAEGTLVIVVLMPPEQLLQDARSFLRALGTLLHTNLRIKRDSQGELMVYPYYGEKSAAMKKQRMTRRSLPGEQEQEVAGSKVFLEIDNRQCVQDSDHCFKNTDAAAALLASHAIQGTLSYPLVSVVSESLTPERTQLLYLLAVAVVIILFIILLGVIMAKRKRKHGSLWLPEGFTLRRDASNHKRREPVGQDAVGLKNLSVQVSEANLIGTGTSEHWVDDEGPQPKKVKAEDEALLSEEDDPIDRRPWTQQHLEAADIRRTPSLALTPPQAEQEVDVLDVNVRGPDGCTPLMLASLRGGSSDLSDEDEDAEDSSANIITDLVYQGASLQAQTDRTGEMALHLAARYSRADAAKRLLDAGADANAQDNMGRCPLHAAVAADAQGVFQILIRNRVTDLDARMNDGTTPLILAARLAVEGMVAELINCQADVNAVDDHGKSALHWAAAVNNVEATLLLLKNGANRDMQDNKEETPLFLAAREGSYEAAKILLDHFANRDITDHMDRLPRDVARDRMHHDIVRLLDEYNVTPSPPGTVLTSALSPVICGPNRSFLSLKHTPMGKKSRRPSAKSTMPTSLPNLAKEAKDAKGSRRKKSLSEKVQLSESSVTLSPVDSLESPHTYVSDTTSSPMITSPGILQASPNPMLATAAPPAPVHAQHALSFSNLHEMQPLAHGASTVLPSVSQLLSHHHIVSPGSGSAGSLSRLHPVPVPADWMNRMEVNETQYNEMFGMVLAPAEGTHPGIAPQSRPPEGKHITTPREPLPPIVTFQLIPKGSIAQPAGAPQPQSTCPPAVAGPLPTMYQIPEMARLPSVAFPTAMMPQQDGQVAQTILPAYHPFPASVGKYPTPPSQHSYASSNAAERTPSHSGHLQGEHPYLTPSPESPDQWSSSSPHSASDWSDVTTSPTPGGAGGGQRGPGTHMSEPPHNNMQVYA

[6] = target: Pro-neuregulin-1, membrane-bound isoform (Homo sapiens) (UniProt Q02297); experiment: small molecules binding neuregulin-1 protein – biochemical, small-molecule microarray, fluorescence 635/667, psychiatric disease protein project, primary screen (AID 1075); settings: NRG1 binding, 635 nm fluorescence, higher = more signal;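 also: score combines 667 nm spot fluorescence with signal to noise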
Pro-neuregulin-1, membrane-bound isoform (Homo sapiens), sequence (Q02297 whole entry, looked up, the tested form may be a part, canonical isoform): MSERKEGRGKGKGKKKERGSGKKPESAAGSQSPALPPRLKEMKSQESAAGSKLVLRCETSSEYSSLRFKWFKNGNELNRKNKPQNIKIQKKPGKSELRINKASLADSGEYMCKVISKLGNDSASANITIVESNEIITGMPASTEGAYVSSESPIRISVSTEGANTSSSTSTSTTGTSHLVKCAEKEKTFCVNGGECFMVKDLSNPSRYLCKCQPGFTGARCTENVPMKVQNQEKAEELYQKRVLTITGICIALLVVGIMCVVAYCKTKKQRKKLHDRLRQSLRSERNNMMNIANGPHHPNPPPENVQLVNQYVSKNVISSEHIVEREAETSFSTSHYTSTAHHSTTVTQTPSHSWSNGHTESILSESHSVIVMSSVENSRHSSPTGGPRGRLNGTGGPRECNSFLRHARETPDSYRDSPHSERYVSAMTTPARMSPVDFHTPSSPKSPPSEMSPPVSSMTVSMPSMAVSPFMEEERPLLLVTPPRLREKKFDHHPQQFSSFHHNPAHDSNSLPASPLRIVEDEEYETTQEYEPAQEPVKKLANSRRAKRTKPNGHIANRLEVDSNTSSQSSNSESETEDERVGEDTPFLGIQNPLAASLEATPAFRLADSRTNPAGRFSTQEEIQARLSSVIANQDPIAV

[7] = tested on: Neuregulin-1 EGF-like domain; experiment: small molecules binding NRG1 EGF domain – biochemical, small-molecule microarray, 635 nm fluorescence, primary screen (AID 1081); settings: higher = more signal;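 also: binding of the protein to compounds printed on small-molecule microarray slides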
[8] = FRG1 expression reporter modulators in myotubes – cell-based, C2C12 myotubes, firefly/Renilla luciferase, luminescence, FRG1 inhibition for FSHD, primary screen (AID 1084); settings: FRG1 promoter luciferase, higher = more signal, called active from +8 up or from −8 down
[9] = small molecules captured by biotinylated probe aFST – biochemical, small-molecule microarray, fluorescence 635/667, stem cell growth factor project, primary screen (AID 1086); settings: higher = more signal;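 also: score merges 667 nm fluorescence with signal-to-noise of each printed compound spot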
[10] = binders of probe aHhip on microarray, primary screen, stem cell growth factor project, biochemical, small-molecule microarray, fluorescence 635/667 (AID 1087); settings: higher = more signal;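 also: score merges spot fluorescence at 667nm with spot signal to noise ratio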

Row | SMILES | composite z-score [1] | composite z-score [2] | composite z-score [3] | composite z-score [4] | composite z-score [5] | composite z-score [6] | composite z-score [7] | z-score [8] | composite z-score [9] | composite z-score [10]
1 | COc1ccc([Si](C)(C)[C@@H]2[C@@H](CC(=O)N3CCC[C@H]3CO)O[C@]3(C(=O)N(Cc4cccc(N5C(=O)c6cccc7cccc5c67)c4)c4ccccc43)[C@H]2C)cc1 | -0.401 | 0.342 | -0.0666 | 0.219 | -0.321 | 1.22 | 1.06 | -1.01 (inactive) | 0.019 | -0.0618
2 | C[C@]1(C(=O)O)c2ccccc2C(=O)N(Cc2cc(C(F)(F)F)cc(C(F)(F)F)c2)[C@H]1c1ccc(CO)cc1 | -0.0018 | -0.48 | -0.152 | 0.159 | -0.0211 | -0.179 | 0.0653 | 0.192 (inactive) | 0.192 | -0.236
3 | COCCOC(=O)N1C(=O)[C@@]2(c3cc(C#CCNC(N)=O)ccc31)[C@H](c1ccc(O)cc1)N1[C@H](c3ccccc3)[C@H](c3ccccc3)OC(=O)[C@H]1[C@@H]2C(=O)N1CCc2cc(OC)c(OC)cc2C1 | 0.141 | 0.0344 | 0.0525 | 0.67 | 1.07 | 1.06 | 0.786 | 0.411 (inactive) | 0.39 | -0.0427
4 | O=C/C=C/c1ccc(-c2ccccc2)cc1 | 0.4 | -0.0761 | -0.0785 | 0.182 | -0.327 | -0.727 | -0.836 | 2.7 (inactive) | -0.0543 | 0.21
5 | [N-]=[N+]=NCc1ccccc1C[C@@]1(C(N)=O)N=C(c2ccc(OCCCO)cc2)O[C@@H]1c1ccccc1N=[N+]=[N-] | -0.459 | -0.0227 | 0.0131 | 1.15 | 1.43 | 1.38 | 1.07 | -0.739 (inactive) | 0.926 | 0.0722
6 | COc1c(C)cc(-c2nc(-c3ccccc3)c3c(c2C)CO[Si]3(C(C)C)C(C)C)cc1C | -0.24 | 0.428 | -0.134 | 0.146 | 0.442 | -0.0636 | -0.104 | 0.232 (inactive) | 0.0724 | -0.0994
7 | C=CCNC(=O)[C@@H]1[C@H]2C(=O)O[C@H](c3ccccc3)[C@H](c3ccccc3)N2[C@H](c2ccc(OCCO)cc2)[C@@]12C(=O)Nc1ccc(C#CCNC(N)=O)cc12 | 0.18 | -0.262 | -0.22 | 0.169 | -1.01 | 0.43 | 0.184 | 0.243 (inactive) | 0.675 | -0.191
8 | COc1ccc(C#Cc2ccc3c(c2)[C@]2(C(=O)N3)[C@H](c3ccccc3OCCO)N3[C@H](c4ccccc4)[C@H](c4ccccc4)OC(=O)[C@H]3[C@@H]2C(=O)NC[C@H](O)c2ccccc2)cc1 | -0.38 | 0.203 | -0.0628 | 0.146 | 1 | 0.698 | 1.27 | 0.621 (inactive) | 0.469 | 0.21
9 | CC(C)c1ccc(NN2C(C(O)C(C)c3ccccc3)C=CC3C(=O)N(c4ccccc4)C(=O)C32)cc1 (stereo not given) | 1.31 | 1.04 | 0.51 | 1.08 | 1.71 | 2.09 | 1.12 | -0.632 (inactive) | 1.97 | -0.12
10 | C=C(COC)C(=O)CC[C@H](OC(C)=O)c1ccc(CO)o1 | -0.374 | 0.275 | -0.148 | 0.265 | -0.0537 | 0.0866 | 0.0976 | -0.28 (inactive) | -0.225 | -0.132
11 | COC(=O)[C@@]1(Cc2ccc(F)cc2)[C@H]2c3cc(C(=O)N(C)C)n(Cc4ccc(C(F)(F)F)nc4)c3C[C@H]2CN1C(=O)c1ccccc1 | 1.5 | 0.474 | 0.0642 | 0.69 | 1.74 | 2.03 | 1.18 | -0.909 (inactive) | 1.97 | 0.264
12 | CCCCC(=C=CC[C@@H](O)c1ccccc1OCCO)C[C@@H](O)c1ccccn1 | 0.0106 | 0.362 | -0.102 | 0.23 | 0.418 | 0.69 | 0.327 | -1.14 (inactive) | -0.0288 | -0.0645
13 | O=C(O)C1=CC[C@H]2C(=O)N(c3ccccc3)C(=O)[C@@H]12 | 0.115 | -0.037 | 0.0601 | 0.676 | 1.58 | 0.42 | 1.16 | -0.127 (inactive) | 0.914 | 0.0749
14 | COCCCNC(=O)[C@@]1(Cc2ccccc2I)c2ccccc2C(=O)N(C2CCCCC2)[C@H]1c1ccc(CO)cc1 | -0.101 | 0.346 | -0.0064 | 0.527 | 0.452 | 0.857 | 1.35 | -4.02 (inactive) | -0.729 | -0.0994
15 | CCOC(=O)C1=CCC(c2ccncc2)N(S(=O)(=O)c2ccc(C)cc2)C1 (stereo not given) | -0.149 | -0.128 | -0.0459 | 1.03 | 1.32 | 2.03 | 1.21 | -1.41 (inactive) | 0.981 | -0.0735
16 | O=C1NC(=O)C2C1C=CC(C(O)C(O)CO)N2Nc1ccccn1 (stereo not given) | -0.304 | -0.0729 | -0.154 | 0.383 | 0.864 | 0.548 | 0.515 | -0.708 (inactive) | 0.0126 | -0.191
17 | CCOC(=O)C[C@H]1[C@H](OC(=O)Cc2ccc3c(c2)OCO3)[C@@H](NC(=O)CC(C)C)c2cc(OCCCO)ccc2N1C(=O)c1ccc2ccccc2n1 | -0.306 | 1.01 | 0.0435 | 0.43 | 0.834 | 1.01 | 0.518 | -3.21 (inactive) | 0.376 | -0.344
18 | COCCOC(=O)N1C(=O)[C@@]2(c3ccccc31)[C@H](C(=O)Nc1nc3ccccc3s1)[C@H]1C(=O)O[C@H](c3ccccc3)[C@H](c3ccccc3)N1[C@@H]2c1ccccc1OCCO | 0.451 | 0.0049 | -0.0036 | 0.798 | 1.15 | 1.05 | 1.2 | 2.13 (inactive) | 0.318 | 0.157
19 | COc1ccc([Si](C)(C)[C@H]2[C@H](CC(=O)N(CCO)Cc3ccccc3)O[C@@]3(C(=O)N(Cc4ccc(N5C(=O)c6cccc7cccc5c67)cc4)c4ccccc43)[C@@H]2C)cc1 | -0.0915 | 0.285 | -0.0249 | 0.479 | 0.141 | 1.14 | 1.14 | -3.26 (inactive) | 0.193 | 0.12
20 | COCCOC(=O)N1C(=O)[C@@]2(c3cc(C#CCC(C(=O)OC)C(=O)OC)ccc31)[C@H](C(=O)N1CCc3cc(OC)c(OC)cc3C1)[C@H]1C(=O)O[C@H](c3ccccc3)[C@H](c3ccccc3)N1[C@@H]2c1ccccc1OCCO | -0.308 | 0.399 | -0.0608 | 0.375 | 1.44 | 0.875 | 1.22 | -0.223 (inactive) | 0.651 | -0.204
21 | CO[C@H]1O[C@H](CO)[C@@H](OC(=O)Nc2cccc(F)c2)[C@H](OC(=O)Nc2ccc3c(c2)OCO3)[C@@H]1OC(=O)Nc1ccc2c(c1)OCO2 | -0.0407 | 0.786 | 0.112 | 0.959 | 1.46 | 1.25 | 1.27 | 4 (inactive) | 0.986 | 0.21
22 | CC[C@@H](O[Si](C#C[Si](C(C)C)(C(C)C)C(C)C)(C(C)C)C(C)C)c1cn([C@H](C)c2ccccc2)nn1 | -0.51 | 0.488 | -0.0797 | 0.663 | 0.728 | 0.284 | 0.739 | -0.0777 (inactive) | 0.129 | 0.115
23 | COCCCNC(=O)[C@]1(Cc2ccccc2N=[N+]=[N-])N=C(c2ccc(OCCCO)cc2)O[C@@H]1c1ccccc1 | 0.522 | 1 | 0.286 | 0.232 | 1.4 | 1.73 | 1.27 | -2.74 (inactive) | 1.14 | 0.547
24 | Cc1ccc(S(=O)(=O)N2[C@@H](c3ccccc3)C(C(=O)O)=C[C@H]2C(C)(C)C)cc1 | -0.316 | 1.81 | 0.0103 | 0.611 | 1.45 | 1.37 | 1.23 | -1.84 (inactive) | 0.736 | -0.156
25 | C=C(COC)C(=O)CC[C@@H](OC(=O)c1ccccc1-c1ccccc1C(=O)O)c1ccccc1OCCO | -0.167 | 2.13 | -0.0543 | 1.27 | 0.468 | -0.189 | 1.12 | 0.896 (inactive) | -0.168 | -0.236
26 | COc1ccc(C(=O)Nc2ccc(CN3C(=O)[C@@]4(O[C@@H](CC(=O)N(CCO)Cc5ccccc5)[C@H]([Si](C)(C)c5ccc(OC)cc5)[C@H]4C)c4ccccc43)cc2)cc1 | -0.0679 | 0.378 | -0.135 | 0.086 | -0.769 | 0.984 | 0.921 | -2.13 (inactive) | -0.263 | -0.0074
27 | COCCOC(=O)N1C(=O)[C@@]2(c3cc(C#CCC(C(=O)OC)C(=O)OC)ccc31)[C@H](C(N)=O)[C@H]1C(=O)O[C@H](c3ccccc3)[C@H](c3ccccc3)N1[C@@H]2c1ccccc1OCCO | -0.453 | -0.413 | -0.152 | 0.47 | 0.937 | 0.555 | 1.19 | -1.3 (inactive) | 0.6 | -0.0618
